Experimental data reported in PubChem BioAssay (Tox21).
Active and inactive are the calls of the source. Unless noted, the call rests on the fitted dose curve; in most records, active means well fitted curve in the direction sought with a large enough effect in the repeat runs; inconclusive means weak or mixed curves; inactive means no such curve, though single readings can be large; an effect the other way counts as inactive or inconclusive.

What was measured:
[1] = qHTS assay to identify small molecule antagonists of the thyroid receptor (TR) signaling pathway - cell viability counter screen (AID 743064); further: nearly all actives have a fitted effect of over 50% in size; further: potency means the concentration at half of the fitted maximal effect
In short: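 Counter screen for cytotoxicity: compound plus T3 (1 nM final) on GH3.TRE-Luc cells, 23.5 h at 37 °C, then fluorescence viability readout with CellTiter-Fluor.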

[2] = test system: thyroid hormone receptor (rat, GH3 cells); experiment: qHTS assay to identify small molecule agonists of the thyroid receptor (TR) signaling pathway (AID 743066; calls by dose curve)
[3] = qHTS assay to identify small molecule antagonists of the estrogen receptor alpha (ER-alpha) signaling pathway - cell viability counter screen (AID 743074; calls by dose curve; further: nearly all actives have a fitted effect of over 45% in size; further: potency means the concentration at half of the fitted maximal effect)
[4] = molecular target: Estrogen receptor (Homo sapiens) (UniProt P03372); experiment: qHTS assay to identify small molecule agonists of the estrogen receptor alpha (ER-alpha) signaling pathway using the BG1 cell line (AID 743079); settings: BG1Luc4E2 cells, ERE-luciferase agonist, 22 h; activation: at 70.3 µM (top of the series); further: nearly all actives have a fitted effect of over 20% in size; further: potency means the concentration at half of the fitted maximal effect
[5] = qHTS assay to identify small molecule antagonists of the estrogen receptor alpha (ER-alpha) signaling pathway using the BG1 cell line - cell viability counter screen (AID 743081);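 further: compound given together with 17beta-estradiol as the ER stimulus; nearly all actives have a fitted effect of over 45% in size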; further: potency means the concentration at half of the fitted maximal effect
Aromatase (Homo sapiens) = Aromatase (Homo sapiens) (UniProt P11511); experiment: qHTS assay to identify aromatase inhibitors (AID 743083); further: nearly all actives have a fitted effect of over 55% in size; further: potency means the concentration at half of the fitted maximal effect
[6] = molecular target: Aryl hydrocarbon receptor (Homo sapiens) (UniProt P35869); experiment: qHTS assay to identify small molecule that activate the aryl hydrocarbon receptor (AhR) signaling pathway (AID 743085); further: nearly all actives have a fitted effect of over 15% in size; further: potency means the concentration at half of the fitted maximal effect;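 on activation: HG2L7.5c1 human HepG2 liver cells with stably integrated DRE-driven firefly reporter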
In short: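 Measured in HG2L7.5c1 cells: CellTiter-Fluor signal (30 min incubation, 37C) for viability, then luciferase luminescence (30 min, room temperature). Compound contact time was 24 h at 37C, following a 5 h pre-incubation.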

[7] = qHTS assay to identify small molecule that activate the aryl hydrocarbon receptor (AhR) signaling pathway - cell viability counter screen (AID 743086); further: nearly all actives have a fitted effect of over 45% in size; further: potency means the concentration at half of the fitted maximal effect
In short: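 Cytotoxicity counter screen: CellTiter-Fluor signal (30 min, 37 C) in 4000 HepG2 cells/well carrying the DRE-luciferase reporter, following 24 h compound exposure at 37 C.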

[8] = qHTS assay to identify small molecule phospholipidosis (PLD) inducers (AID 1259344; active means well fitted curve in the direction sought with a large enough effect; inconclusive means small, poorly fitted or top-dose-only effect, or another doubt; inactive means no such curve, though single readings can be large; an effect the other way counts as inactive or inconclusive)
In short: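 Accumulated phospholipid, stained red by LipidTOX during 24 h compound treatment of HepG2 cells at 37 C, is quantified from images as pit number and intensity, normalised per cell using Hoechst-stained nuclei.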

[9] = molecular target: Nuclear receptor subfamily 1 group I member 2 (Rattus norvegicus) (UniProt Q9R1A7); experiment: Rat pregnane X receptor (rPXR) activation by small molecules, qHTS assay (AID 1346983); settings: rPXR luciferase reporter cells, One-Glo luminescence, 24 h; max activation: stronger effect = higher value; further: nearly all actives have a fitted effect of over 20% in size; further: potency means the concentration at half of the fitted maximal effect
In short: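 Luminescent readout (One-Glo luciferase, 30 min room temperature) followed 24 hr compound treatment at 37 C of rPXR cells plated 2,000 per well and preincubated 5hr; qHTS format with compounds delivered in DMSO.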

[10] = molecular target: Estrogen receptor (Homo sapiens) (UniProt P03372); experiment: qHTS assay to identify small molecule antagonists of the estrogen receptor alpha (ER-alpha) signaling pathway (AID 743069; active means well fitted curve in the direction sought with a large enough effect in the signal ratio in the repeat runs, not every such curve was filed as active; inconclusive means weak or mixed curves, or effect the other way; inactive means no such curve, though single readings can be large or run the other way; the % refers to the signal ratio; further: potency means the concentration at half of the fitted maximal effect)
In short: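 Fluorescence intensity from a beta-lactamase FRET substrate served as the read-out. Cells: HEK293 with stably integrated ER-alpha-UAS-bla reporter. Agonist 17beta-estradiol was co-added with compounds; incubation 18 hr at 37C, substrate 2 hr at room temperature.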

[11] = molecular target: Estrogen receptor (Homo sapiens) (UniProt P03372); experiment: qHTS assay to identify small molecule agonists of the estrogen receptor alpha (ER-alpha) signaling pathway (AID 743075; calls by dose curve; further: potency means the concentration at half of the fitted maximal effect)
[12] = qHTS assay to identify small molecule antagonists of the estrogen receptor alpha (ER-alpha) signaling pathway using the BG1 cell line (AID 743080; calls by dose curve;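 further: BG1 cells stimulated with 17beta-estradiol alongside compound; nearly all actives have a fitted effect of over 25% in size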)
In short: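 Seeding, 24 h rest, compound transfer from DMSO, 17beta-estradiol addition, 21.5 h incubation, CellTiter-Fluor (30 min, 37 C), then ONE-Glo (30 min, room temperature): this sequence was run on BG1-Luc-4E2 reporter cells.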

[13] = qHTS assay to identify aromatase inhibitors - cell viability counter screen (AID 743084);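 further: cells stimulated with testosterone during compound exposure; nearly all actives have a fitted effect of over 55% in size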; further: potency means the concentration at half of the fitted maximal effect
[14] = molecular target: Peroxisome proliferator-activated receptor gamma (Homo sapiens) (UniProt P37231); experiment: qHTS assay to identify small molecule agonists of the peroxisome proliferator-activated receptor gamma (PPARg) signaling pathway (AID 743094; active means well fitted activation curve with a large enough effect in the signal ratio in the repeat runs, not every such curve was filed as active; inconclusive means weak or mixed curves, or effect the other way; inactive means no such curve, though single readings can be large or run the other way; the % refers to the signal ratio)
In short: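 Agonist activity was taken from a beta-lactamase reporter (FRET substrate, 1 h at room temperature) in HEK293H cells carrying a PPARg UAS-bla construct. Compounds in DMSO were incubated 17 h at 37C after a 5 h cell pre-incubation.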

[15] = qHTS assay to identify small molecule antagonists of the thyroid receptor (TR) signaling pathway (AID 743065); further: nearly all actives have a fitted effect of over 55% in size; further: potency means the concentration at half of the fitted maximal effect
In short: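 Antagonism measured as loss of luciferase signal in GH3 cells stably carrying a TRE-luciferase reporter, co-treated with compound and T3 (1 nM final) for 23.5 h at 37 C. Viability was read in the same well by CellTiter-Fluor.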

[16] = molecular target: Nuclear receptor subfamily 1 group I member 2 (Homo sapiens) (UniProt O75469); experiment: Human pregnane X receptor (PXR) activation by small molecules, qHTS assay (AID 1346985); further: nearly all actives have a fitted effect of over 40% in size; further: potency means the concentration at half of the fitted maximal effect
In short: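 DPX-2 cells (HepG2 co-transfected with a PXR response element and a CYP3A4-promoter luciferase construct) were seeded at 2,000 per well, rested 5 hr at 37C, then exposed to DMSO-dissolved compounds for 24 hr. Activation was read as luciferase luminescence.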

[17] = molecular target: Nuclear receptor subfamily 1 group I member 2 (Homo sapiens) (UniProt O75469); experiment: CYP3A4 induction through human pregnane X receptor (PXR) by small molecules, qHTS assay (AID 1346984); further: nearly all actives have a fitted effect of over 40% in size
In short: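 Read-out is luminescence after One-Glo addition, following a 3 hr, 37C incubation with Luciferin-IPA CYP3A4 substrate (3uM final). Before that, compounds were on DPX-2 cells (HepG2 co-transfected with PXR element plus CYP3A4-promoter luciferase) for 24 hr at 37C.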
On the % scale 0 is the no-effect control and ±100 the full control effect.

Estrogen receptor (Homo sapiens), sequence (P03372 whole entry, looked up): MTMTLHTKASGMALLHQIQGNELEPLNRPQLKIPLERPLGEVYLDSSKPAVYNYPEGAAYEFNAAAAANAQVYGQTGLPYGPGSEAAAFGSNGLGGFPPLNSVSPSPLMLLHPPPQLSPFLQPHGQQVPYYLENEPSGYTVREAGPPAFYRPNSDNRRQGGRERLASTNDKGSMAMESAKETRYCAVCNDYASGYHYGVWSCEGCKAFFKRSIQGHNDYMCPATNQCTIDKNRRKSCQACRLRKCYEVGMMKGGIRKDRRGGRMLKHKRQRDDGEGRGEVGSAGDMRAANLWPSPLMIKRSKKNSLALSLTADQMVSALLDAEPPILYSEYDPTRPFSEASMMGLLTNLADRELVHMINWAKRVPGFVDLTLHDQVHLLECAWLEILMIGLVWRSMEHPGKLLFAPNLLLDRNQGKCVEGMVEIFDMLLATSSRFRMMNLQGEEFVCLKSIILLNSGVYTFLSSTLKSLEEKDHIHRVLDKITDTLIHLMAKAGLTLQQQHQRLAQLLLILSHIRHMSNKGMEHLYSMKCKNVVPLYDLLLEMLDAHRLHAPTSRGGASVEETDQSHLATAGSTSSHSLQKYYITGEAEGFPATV
Aromatase (Homo sapiens), sequence (P11511 whole entry, looked up): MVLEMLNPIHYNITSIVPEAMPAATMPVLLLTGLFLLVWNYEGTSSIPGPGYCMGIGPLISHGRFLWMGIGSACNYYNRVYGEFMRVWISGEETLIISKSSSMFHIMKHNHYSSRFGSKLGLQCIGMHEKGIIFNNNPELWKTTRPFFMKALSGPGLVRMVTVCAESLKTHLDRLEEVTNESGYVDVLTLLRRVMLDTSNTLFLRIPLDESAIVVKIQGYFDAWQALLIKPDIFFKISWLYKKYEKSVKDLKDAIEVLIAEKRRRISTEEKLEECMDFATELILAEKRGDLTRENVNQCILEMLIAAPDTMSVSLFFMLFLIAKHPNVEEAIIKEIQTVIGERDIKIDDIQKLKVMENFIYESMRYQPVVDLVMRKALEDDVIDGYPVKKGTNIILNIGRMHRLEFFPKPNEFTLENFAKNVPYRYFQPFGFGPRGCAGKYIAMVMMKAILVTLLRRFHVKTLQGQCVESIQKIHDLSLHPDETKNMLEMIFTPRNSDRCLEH
Nuclear receptor subfamily 1 group I member 2 (Rattus norvegicus), sequence (Q9R1A7 whole entry, looked up): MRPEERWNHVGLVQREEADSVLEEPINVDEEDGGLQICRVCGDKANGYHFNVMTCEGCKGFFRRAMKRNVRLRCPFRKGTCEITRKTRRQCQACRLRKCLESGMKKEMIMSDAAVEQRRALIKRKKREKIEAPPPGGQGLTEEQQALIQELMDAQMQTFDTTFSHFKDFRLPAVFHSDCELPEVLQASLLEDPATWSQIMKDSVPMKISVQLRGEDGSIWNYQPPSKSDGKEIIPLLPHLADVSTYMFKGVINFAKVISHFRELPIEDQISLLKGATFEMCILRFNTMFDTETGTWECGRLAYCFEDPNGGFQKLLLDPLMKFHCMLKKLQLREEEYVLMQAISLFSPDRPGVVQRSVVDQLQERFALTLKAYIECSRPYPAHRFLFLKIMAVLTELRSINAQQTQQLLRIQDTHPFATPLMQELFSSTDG
Aryl hydrocarbon receptor (Homo sapiens), sequence (P35869 whole entry, looked up): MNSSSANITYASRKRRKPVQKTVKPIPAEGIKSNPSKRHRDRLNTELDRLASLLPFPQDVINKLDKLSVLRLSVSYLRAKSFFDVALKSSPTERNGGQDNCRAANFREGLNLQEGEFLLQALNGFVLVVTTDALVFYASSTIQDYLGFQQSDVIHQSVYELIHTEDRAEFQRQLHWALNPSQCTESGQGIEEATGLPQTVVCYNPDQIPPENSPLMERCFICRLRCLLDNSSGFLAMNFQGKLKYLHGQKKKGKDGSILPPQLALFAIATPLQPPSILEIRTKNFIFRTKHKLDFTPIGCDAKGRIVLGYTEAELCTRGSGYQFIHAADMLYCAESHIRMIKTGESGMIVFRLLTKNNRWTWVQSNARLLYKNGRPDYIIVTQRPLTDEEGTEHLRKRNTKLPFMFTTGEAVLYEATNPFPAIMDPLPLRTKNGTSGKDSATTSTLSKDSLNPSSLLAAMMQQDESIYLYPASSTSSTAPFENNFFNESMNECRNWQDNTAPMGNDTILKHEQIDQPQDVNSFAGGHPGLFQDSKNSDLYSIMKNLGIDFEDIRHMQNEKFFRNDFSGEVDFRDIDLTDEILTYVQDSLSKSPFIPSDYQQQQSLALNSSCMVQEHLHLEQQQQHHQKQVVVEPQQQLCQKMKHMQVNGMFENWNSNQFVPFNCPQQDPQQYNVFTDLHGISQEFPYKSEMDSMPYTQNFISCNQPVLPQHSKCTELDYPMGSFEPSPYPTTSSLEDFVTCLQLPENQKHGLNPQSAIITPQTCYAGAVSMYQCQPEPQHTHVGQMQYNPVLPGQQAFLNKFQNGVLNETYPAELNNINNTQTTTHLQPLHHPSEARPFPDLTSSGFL
Peroxisome proliferator-activated receptor gamma (Homo sapiens), sequence (P37231 whole entry, looked up): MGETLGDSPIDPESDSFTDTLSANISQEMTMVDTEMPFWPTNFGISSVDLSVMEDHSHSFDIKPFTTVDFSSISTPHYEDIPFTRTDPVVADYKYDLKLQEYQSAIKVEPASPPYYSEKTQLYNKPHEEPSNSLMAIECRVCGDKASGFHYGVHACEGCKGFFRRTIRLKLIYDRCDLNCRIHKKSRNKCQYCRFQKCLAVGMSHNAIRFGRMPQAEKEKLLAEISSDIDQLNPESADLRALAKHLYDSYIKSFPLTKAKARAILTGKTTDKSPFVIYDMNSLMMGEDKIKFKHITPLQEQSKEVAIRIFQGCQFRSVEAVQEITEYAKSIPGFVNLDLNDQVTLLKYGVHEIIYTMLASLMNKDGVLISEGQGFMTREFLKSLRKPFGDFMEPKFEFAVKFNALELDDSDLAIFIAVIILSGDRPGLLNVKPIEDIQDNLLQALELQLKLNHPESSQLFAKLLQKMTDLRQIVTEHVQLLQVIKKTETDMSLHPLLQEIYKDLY

O=C1/C(=C\c2cccs2)CCC/C1=C\c1cccs1
active: Potency [4] 26.6 µM | Potency [6] 23.7 µM | Potency [7] 11.9 µM | Potency [9] 7.08 µM
inactive: Potency [1] | Potency [2] | Potency [3] | Potency [5] | Potency (Aromatase (Homo sapiens)) | Potency [8]

O=C(O)[C@H](CC(=O)N1C[C@H]2CCCC[C@H]2C1)Cc1ccccc1
active: Potency [4] 33.5 µM
inactive: Potency [1] | Potency [2] | Potency [10] | Potency [11] | Potency [12] | Potency [5] | Potency (Aromatase (Homo sapiens)) | Potency [13] | Potency [6] | Potency [7] | Potency [8] | max activation [9] -2.62%

COc1ccc2c(=O)c(C)c(-c3ccccc3)oc2c1CN(C)C
inactive: Potency [3] | Potency [5] | Potency [13] | Potency [7] | Potency [14] | Potency [8] | max activation [9] -1.96%
active: Potency [6] 11.9 µM

CCC(=O)OCC(=O)[C@@]1(OC(=O)CC)[C@H](C)C[C@H]2[C@H]3[C@H]([C@@H](O)C[C@@]21C)[C@@]1(C)C=CC(=O)C=C1C[C@H]3Cl
inactive: Potency [15] | Potency [2] | Potency [3] | Potency [11] | Potency [5] | Potency (Aromatase (Homo sapiens)) | Potency [13] | Potency [6] | Potency [7] | Potency [14] | Potency [8] | Potency [16]
active: Potency [9] 3.98 µM

O=C(O)COc1ccc(CCNS(=O)(=O)c2ccccc2)s1
inactive: Potency [1] | Potency [15] | Potency [2] | Potency [10] | Potency [3] | Potency [11] | Potency [4] | Potency [12] | Potency [5] | Potency (Aromatase (Homo sapiens)) | Potency [13] | Potency [6] | Potency [14] | Potency [8] | Potency [17] | Potency [16]

CCSc1ccc2c(c1)N(CCCN1CCN(C)CC1)c1ccccc1S2
inactive: Potency [1] | Potency [3] | Potency [5] | Potency (Aromatase (Homo sapiens)) | Potency [13] | Potency [6] | Potency [7] | Potency [14] | Potency [8] | max activation [9] -0.528% | Potency [16]

CCCCCCCCCCCCCCCCCC(=O)OCC(C)O (stereo not drawn)
active: Potency [5] 21.1 µM | Potency [13] 18.8 µM | Potency [7] 33.5 µM
inactive: Potency [15] | Potency [2] | Potency [3] | Potency (Aromatase (Homo sapiens)) | Potency [6] | Potency [14] | Potency [8] | max activation [9] -10.2% | Potency [16]

C=C1CC[C@H](O)CC1=C/C=C1\CCC[C@]2(C)[C@@H]([C@H](C)CC[C@@H](O)C(C)(C)O)CC[C@@H]12
active: Potency [1] 26.6 µM | Potency [15] 16.8 µM | Potency [10] 21.3 µM [inconclusive]
inactive: Potency [11] | Potency [5] | Potency (Aromatase (Homo sapiens)) | Potency [13] | Potency [7] | Potency [8] | max activation [9] 5.8%

CC[N+](C)(C)Cc1ccccc1Br
inactive: Potency [10] | Potency [3] | Potency [11] | Potency [4] | Potency [12] | Potency [5] | Potency (Aromatase (Homo sapiens)) | Potency [13] | Potency [6] | Potency [7] | Potency [14] | Potency [8] | max activation [9] -1.23%

Nc1ncnc2c1ncn2[C@@H]1O[C@H](COP(=O)(O)OP(=O)(O)OP(=O)(O)O)[C@@H](O)[C@H]1O
active: Potency [3] 6.01 µM
inactive: Potency [11] | Potency [4] | Potency [5] | Potency (Aromatase (Homo sapiens)) | Potency [6] | Potency [7] | Potency [8] | max activation [9] 2.22% | Potency [16]

COC(F)(F)C(Cl)Cl
inactive: Potency [10] | Potency [3] | Potency [11] | Potency [4] | Potency [12] | Potency [5] | Potency (Aromatase (Homo sapiens)) | Potency [13] | Potency [6] | Potency [7] | Potency [14] | Potency [8] | max activation [9] 0.553% | Potency [16]

CCCCCCOc1ccc(C(=N)N(CCCC)CCCC)c2ccccc12
inactive: Potency [6] | Potency [8] | max activation [9] -20.9%
active: Potency [1] 5.31 µM | Potency [15] 5.31 µM | Potency [3] 9.52 µM | Potency [5] 33.5 µM | Potency (Aromatase (Homo sapiens)) 13.3 µM | Potency [13] 16.8 µM | Potency [7] 18.8 µM

CC1(C)[C@@H]2CC[C@@]1(C)[C@H](OC(=O)CSC#N)C2
inactive: Potency [1] | Potency [15] | Potency [2] | Potency [10] | Potency [3] | Potency [11] | Potency [4] | Potency [12] | Potency [5] | Potency (Aromatase (Homo sapiens)) | Potency [13] | Potency [6] | Potency [7] | Potency [14] | Potency [8] | max activation [9] 7.49%

CC(C)CN(C[C@@H](OP(=O)(O)O)[C@H](Cc1ccccc1)NC(=O)O[C@H]1CCOC1)S(=O)(=O)c1ccc(N)cc1
active: Potency [16] 10 µM
inactive: Potency [1] | Potency [15] | Potency [2] | Potency [10] | Potency [3] | Potency [11] | Potency [4] | Potency [12] | Potency [5] | Potency (Aromatase (Homo sapiens)) | Potency [13] | Potency [6] | Potency [7] | Potency [8] | Potency [17]

CCCCCCCCCCCCCCCCCC[N+](C)(C)CCC[Si](OC)(OC)OC
inactive: Potency [15] | Potency [2] | Potency [10] | Potency [3] | Potency [12] | Potency [5] | Potency (Aromatase (Homo sapiens)) | Potency [13] | Potency [6] | Potency [7] | Potency [14] | Potency [8] | max activation [9] 6.33% | Potency [16]
active: Potency [11] 23.9 µM [activator] | Potency [4] 5.96 µM
